From paper PMC6753376

Key:
[1] = target: 26S proteasome regulatory subunit RPN6 (UniProt Q12377); assay: cross-link between two proteins; cross-linking mass spectrometry
[2] = target: 26S proteasome regulatory subunit RPN7 (UniProt Q06103); assay: as above
[3] = target: 26S proteasome regulatory subunit RPN8 (UniProt Q08723); assay: as above
[4] = target: 26S proteasome subunit RPT4 (UniProt P53549); assay: as above
[5] = target: Ubiquitin carboxyl-terminal hydrolase 6 (UniProt P43593); assay: as above
[6] = target: 26S proteasome regulatory subunit RPN5 (UniProt Q12250); assay: as above
[7] = target: Proteasome subunit alpha type-1 (UniProt P21243); assay: as above
[8] = target: 26S proteasome regulatory subunit 4 homolog (UniProt P40327); assay: as above
[9] = target: 26S proteasome regulatory subunit 8 homolog (UniProt Q01939); assay: as above
[10] = target: Proteasome subunit alpha type-4 (UniProt P40303); assay: as above
[11] = target: 26S proteasome regulatory subunit 6B homolog (UniProt P33298); assay: as above
[12] = target: Proteasome subunit alpha type-6 (UniProt P40302); assay: as above
[13] = target: Proteasome subunit beta type-5 (UniProt P30656); assay: as above
[14] = target: Proteasome subunit beta type-7 (UniProt P30657); assay: as above
[15] = target: Proteasome subunit beta type-1 (UniProt P38624); assay: as above
[16] = target: 26S proteasome regulatory subunit RPN1 (UniProt P38764); assay: as above
[17] = target: Ubiquitin C-terminal hydrolase RPN11 (UniProt P43588); assay: as above
[18] = target: 26S proteasome regulatory subunit 7 homolog (UniProt P33299); assay: as above
[19] = target: 26S proteasome regulatory subunit RPN9 (UniProt Q04062); assay: as above
[20] = target: 26S proteasome subunit RPT4 (UniProt P53549); assay: cross-link between two proteins; affinity purification or IP with mass spectrometry; cross-linking mass spectrometry
[21] = target: Probable 26S proteasome regulatory subunit p28 (UniProt P50086); assay: cross-link between two proteins; cross-linking mass spectrometry

Measured: listed as a hit

26S proteasome regulatory subunit 8 homolog, Q01939
yes: [1] | [2] | [3]

26S proteasome regulatory subunit 4 homolog, P40327
yes: [4] | [5]

Probable proteasome subunit alpha type-7, P21242
yes: [6] | [4] | [7]

Proteasome subunit alpha type-3, P23638
yes: [8] | [9] | [1] | [2] | [10]

Proteasome subunit alpha type-4, P40303
yes: [8] | [9]

26S proteasome regulatory subunit 6A, P33297
yes: [11] | [9] | [6] | [3]

Proteasome subunit beta type-6, P23724
yes: [12] | [13] | [14]

Proteasome subunit alpha type-2, P23639
yes: [11] | [9] | [1]

Proteasome subunit alpha type-1, P21243
yes: [11] | [6] | [4] | [15] | [14]

26S proteasome regulatory subunit 7 homolog, P33299
yes: [9] | [16] | [2] | [3] | [4] | [10] | [5]

26S proteasome regulatory subunit RPN1, P38764
yes: [8] | [9] | [2] | [3] | [4] | [17] | [5]

Proteasome subunit alpha type-5, P32379
yes: [18]

26S proteasome regulatory subunit RPN10, P38886
yes: [17]

Proteasome subunit beta type-4, P22141
yes: [13]

Ubiquitin C-terminal hydrolase RPN11, P43588
yes: [19]

26S proteasome regulatory subunit RPN2, P32565
yes: [11] | [18] | [16] | [1] | [3] | [17]

26S proteasome subunit RPT4, P53549
yes: [9] | [6] | [3] | [19]

26S proteasome regulatory subunit RPN12, P32496
yes: [19]

Heat shock protein SSA1, P10591
yes: [20]

26S proteasome regulatory subunit 6B homolog, P33298
yes: [8] | [18] | [16] | [1] | [3] | [21] | [17]

Probable 26S proteasome regulatory subunit p28, P50086
yes: [9] | [1]
